# Experimental data published in PubChem BioAssay AID493169 (National Center for Advancing Translational Sciences (NCATS), 2011).
# Inconclusive results are not listed. Active and inactive are the calls of the source. The call rests on the fitted dose curve; in most records, active means well fitted inhibition curve with a large enough effect; inconclusive means small, poorly fitted or top-dose-only effect; inactive means flat fitted curve, though single readings scatter.
# Experiment: CHOP2 Reporter Counterscreen Assay for Inhibitors of Ubiquitin-specific Protease USP2a;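 further: activated enterokinase alone at 50 pM in a cell-free format rather than USP2a or CHOP2; nearly all actives have a fitted effect of over 55% in size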
# Conditions: purified enterokinase, fluorogenic substrate, 485/531 nm; series mostly up to 38.3 µM; activity change, negative = inhibition: at the top concentration
# In short: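 Fluorescence (485/531 nm) read 10 min after adding 25nM reporter substrate to 50 pM activated EK preincubated 30 min RT with compound; Tris pH 8.0/CaCl2/CHAPS buffer. Data normalized to buffer-alone inhibition; concentration-response curves fitted.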
# On the % scale 0 is the no-effect control and ±100 the full control effect; potency means the concentration at half of the fitted maximal effect.
Compound,"activity change, negative = inhibition",Potency
O=C(CCNc1cccc(Cl)c1)c1ccco1,-1.57% (inactive),
CCn1c(COc2ccccc2)nnc1SCC(=O)CC(=O)Nc1ccccc1OC,-12.8% (inactive),
Cc1cc(NC(=O)COC(=O)CCCOc2ccc(Cl)cc2C)no1,3.35% (inactive),
O=C(CN1C(=O)/C(=C2\SC(=S)N(CCS(=O)(=O)O)C2=O)c2ccccc21)Nc1cccc(Br)c1,,12.6 µM (active)
O=C1c2ccccc2CCC12N=NCC2c1ccc(Br)cc1 (stereo unspecified),-2.24% (inactive),
COCCn1c(SCC(=O)Nc2cc(C)on2)nnc1-c1ccccc1,-0.447% (inactive),
C=CC[C@@H](CC(=O)N(CCO)Cc1ccccc1)C(=O)NCCOC(=O)[C@H](CC=C)CC(=O)OC(C)(C)C,4.41% (inactive),
CC(C)c1ccc(C2=C(O)c3ccccc3C(=O)C2=O)cc1,0.933% (inactive),
CC1CCCC(NC(=O)C2N(CCCN3CCCC3)C(=O)C3C(C(=O)Nc4ccc(Cl)cc4)C4C=CC32O4)C1C (stereo unspecified),-2.85% (inactive),
CCOC(=O)COc1c(OC)cc(Cl)cc1C1Nc2ccccc2C(=O)N1c1ccccc1 (stereo unspecified),-2.56% (inactive),
Cc1cc(C)n(C(=O)c2cccc(S(=O)(=O)N3CCCC3)c2)n1,5.71% (inactive),
COC(=O)c1ccc(NC(=O)CSC2=Nc3ccccc3C3CC=NN23)cc1 (stereo unspecified),-1.25% (inactive),
O=[N+]([O-])/C(C(Cl)=C(Cl)Cl)=C(\Sc1ccccc1)N1CCCCC1,-0.355% (inactive),
CC(C)n1c(/C=C/[C@H](O)C[C@H](O)CC(=O)O)c(-c2ccc(F)cc2)c2ccccc21,5.52% (inactive),
O=C(O)C(Cc1ccccc1)N1C(=O)/C(=C/C=C/c2ccco2)SC1=S (stereo unspecified),,2.51 µM (active)
COC(=O)c1[nH]c2cc(OC)ccc2c1N,1.82% (inactive),
